Data as given in PubChem BioAssay (NCATS).
A number with no mark means an inactive call. Results filed as inconclusive are left out. Active and inactive are the calls of the source. Unless noted, the call rests on the fitted dose curve; in most records, active means well fitted curve in either direction with a large enough effect (not every such curve was filed as active); inconclusive means small, poorly fitted or top-dose-only effect, or another doubt; inactive means flat fitted curve, though single readings scatter.

Assays:
[1] = NFAT Signaling Pathway (AID 444); conditions: Jurkat NFAT-bla M1, carbachol, beta-lactamase ratio, 5 h; at 17.2 µM (top of the series) unless noted;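 further: carbachol stimulus at about its EC50 of 1 µM final; on the % scale 0 is the no-effect control and ±100 the full control effect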
In short: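 Jurkat cells carrying an NFAT-driven β-lactamase reporter and co-transfected muscarinic M1 receptor were treated with compound plus carbachol (1 uM final, an EC50 level) for 5 h at 37 °C. CCF4 loading followed for 1 h at RT; 460/530 nm ratio gave %activity.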

[2] = Stat Signaling Pathway (AID 446); conditions: ME-180 (cervical carcinoma) SIE beta-lactamase reporter, IL-6 stimulated, 5 h; at 17.2 µM (top of the series) unless noted;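 further: ME-180 cervical cancer cells given 40 pM IL-6 alongside compound; SIE-controlled beta-lactamase reporter measured as 460/530 nm FRET emission ratio; on the % scale 0 is the no-effect control and ±100 the full control effect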
In short: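 Emission at 460 and 530 nm (excitation 405 nm) reports SIE-controlled beta-lactamase in ME-180 cells. Cells received compound with 40 pM IL-6 for 5 hrs at 37 C; data scaled between 300 pM IL-6 and 125 nM JAK-inhibitor controls.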

[3] = biological target: Glucocorticoid receptor (Homo sapiens) (UniProt P04150); experiment: GR-GFP Redistribution (AID 450;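 active means compounds whose dose series gives a full or clear partial fitted curve of increased nuclear translocation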; further: potency means the concentration at half of the fitted maximal effect)
Glucocorticoid receptor (Homo sapiens), sequence (P04150 whole entry, looked up): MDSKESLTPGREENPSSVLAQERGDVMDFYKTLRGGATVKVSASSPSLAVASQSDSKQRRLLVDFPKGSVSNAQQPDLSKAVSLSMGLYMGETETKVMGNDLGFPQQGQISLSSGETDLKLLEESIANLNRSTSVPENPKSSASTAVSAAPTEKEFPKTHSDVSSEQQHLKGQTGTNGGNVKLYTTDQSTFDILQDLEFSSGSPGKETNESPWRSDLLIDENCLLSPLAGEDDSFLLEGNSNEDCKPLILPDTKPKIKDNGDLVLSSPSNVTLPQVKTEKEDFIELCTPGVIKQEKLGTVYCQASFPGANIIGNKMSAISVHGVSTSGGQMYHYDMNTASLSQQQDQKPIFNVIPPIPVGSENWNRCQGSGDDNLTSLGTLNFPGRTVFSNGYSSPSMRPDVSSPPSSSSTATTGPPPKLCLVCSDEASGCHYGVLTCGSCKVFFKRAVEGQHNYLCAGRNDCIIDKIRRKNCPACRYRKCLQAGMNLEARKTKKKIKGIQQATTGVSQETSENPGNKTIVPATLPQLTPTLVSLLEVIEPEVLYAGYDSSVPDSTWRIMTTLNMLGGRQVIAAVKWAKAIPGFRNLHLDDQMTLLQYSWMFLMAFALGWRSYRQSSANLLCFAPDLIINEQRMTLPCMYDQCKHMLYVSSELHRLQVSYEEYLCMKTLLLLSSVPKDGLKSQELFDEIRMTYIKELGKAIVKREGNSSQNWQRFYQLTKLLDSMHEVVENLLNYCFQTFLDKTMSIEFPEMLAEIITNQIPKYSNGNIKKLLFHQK

| Compound | activity change, negative = inhibition [1] | activity, negative = inhibition [2] | Potency [3] [µM] |
| --- | --- | --- | --- |
| CCCSC1=C(C#N)C(c2ccc(OC)cc2)C2=C(CC(C)(C)CC2=O)N1 (configuration not stated) | -24.7% | -13% | > 20.6 |
| CCSC1=C(C#N)C(c2cccs2)C(C(=O)OC)=C(C)N1 (configuration not stated) | 2.23% | -15.6% | > 20.6 |
| CC(=NC1CCCC1)c1c(C)[nH]n(-c2nc3ccccc3s2)c1=O | -20.1% | -8.78% | > 20.6 |
| N#Cc1nc(-c2cccs2)oc1NCc1ccccc1 | -20.6% | -1.04% | > 20.6 |
| N#Cc1nc(-c2cccs2)oc1NCc1ccccc1Cl | -29.4% | -12.6% | > 20.6 |
| CCOc1ccc(C2C(C#N)=C(N)Oc3cc(C)n(CCN4CCOCC4)c(=O)c32)cc1OCC (configuration not stated) | 7.01% | 0.201% | > 20.6 |
| COc1cccc(OC)c1OCC(C)CNCC1CCCO1 (configuration not stated) | -18.8% | 10.2% | > 20.6 |
| CCCOc1ccc(N2C(=O)C3ON(c4ccccc4)C(c4ccc(O)c(OC)c4)C3C2=O)cc1 (configuration not stated) | 10.7% | -20% | > 20.6 |
| COc1cc(C2C(C#N)=C(N)Oc3cc(C)n(CCc4ccccc4)c(=O)c32)cc2c1OCO2 (configuration not stated) | -4.95% | -6.08% | > 20.6 |
| COc1cccc(N2CCN(c3ncnc4c3[nH]c3ccccc34)CC2C)c1 (configuration not stated) | -139% (active) | -104% (active) | > 20.6 |
| [N-]=[N+]=CC(=O)c1ccnc(C(=O)C=[N+]=[N-])c1 | -17.4% | -1.87% | > 20.6 |
| COC(=O)c1ccc(-c2sc3nc(N4CCOCC4)c4c(c3c2N)CCCC4)o1 | -5.04% | -5.83% | > 20.6 |
| Cc1nc2sc3c(c2c(=O)o1)CC(C)(C)OC3 | -10.1% | -8.31% | > 20.6 |
| Cc1ccc(-n2ncc3c(NCc4cccnc4)ncnc32)c(C)c1 | -27.9% | -18.9% | > 20.6 |
| CC(C)(C)n1cnc2cc(NS(=O)(=O)c3ccc(Br)cc3)ccc21 | -27.1% | -28% | > 20.6 |
| Brc1cccc(-c2cnc3n2CCCCC3)c1 | -87.3% (active) | -10.7% | > 20.6 |
| Cc1nc(NCCN)c(C#N)c2c1COC(C)(C)C2 | -1.13% | 7.79% | > 20.6 |
| O=C(c1ccc2c3c(cccc13)C(=O)N(O)C2=O)N1CCCCC1 | 0.433% | 22.1% | > 20.6 |
| COc1cccc(-c2nc(NCc3ccco3)c3ccccc3n2)c1O | 7.35% | -8.59% | > 20.6 |
| Cn1c2ccccc2c2nn(-c3ccccc3)c(=O)cc21 | 2.73% | 6.09% | > 20.6 |
| Clc1ccc(-n2ncc3c(NCc4ccccn4)ncnc32)cc1 | -18.5% | -20.2% | > 20.6 |
| Cc1cc(N/C=C/C(=O)c2cccc3ccccc23)no1 | -3.82% | -10.2% | > 20.6 |
| Cc1cc(C)c(C#N)c(SCC(=O)N2CCN(Cc3ccccc3)CC2)n1 | -24.4% | 11.8% | > 20.6 |
| Cn1c(=O)c2c(nc(Oc3ccc4c(c3)OCO4)n2Cc2ccc(Br)cc2)n(C)c1=O | -5.35% | -4.55% | > 20.6 |
